Screens from PubChem BioAssay.
Most compounds without a hit are left out; they make up all but 7.5% or so of the library.
Rab9 prom act – qHTS Assay for Rab9 Promoter Activators. hit rate 2.8% among 320,000. Potency, µM (titrated, usually from 9.22 µM), for the others: top-dose activation, negative = inhibition, usual class: activators. Huh7 Rab9 promoter-luciferase reporter, luminescence, 24 h; note: % of control where 0% means no effect; nearly all actives have a fitted effect of over 60% in size
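Steps: seed 1500 Huh7 Rab9-luc cells per well, rest 2 h at 37 °C; add compound in DMSO; incubate 24 h; add luciferase reagent, 10 min ambient; read luminescence.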
SMN2 splice up – qHTS Assay for Enhancers of SMN2 Splice Variant Expression; hit rate 2.8% among 210,000; HEK293 SMN2-luciferase splicing reporter, luminescence, 30-36 h; Potency, µM (top dose mostly 46.1 µM), inactives show at the highest dose activity change, positive = activation, hits mostly activators; AID 1458, 2008; note: % of control where 0% means no effect; nearly all actives have a fitted effect of over 55% in size
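qHTS luciferase splicing reporter: luminescence rises when SMN2 exon 7 is included in transfected HEK293 cells. Compound exposure lasted 30-36 h at 37C, with 4.5 mM final sodium butyrate as control, followed by a ONE-Glo read.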
NPC1 prom act – qHTS Assay for NPC1 Promoter Activators | Huh7 NPC1 promoter luciferase reporter, 24 h | Potency, µM (top dose mostly 9.22 µM), inactives show at the top dose activation, hits mostly activators | AID 485313, 2010 | hit rate 2.4% among 320,000; note: % of control where 0% means no effect; nearly all actives have a fitted effect of over 60% in size
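Luminescence from an NPC1 promoter-driven luciferase reporter in stably transfected Huh7 cells was measured after 24 h compound treatment at 37 °C, followed by 10 min ambient incubation with luciferase detection reagent.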
FLuc modulator – qHTS profiling assay for firefly luciferase inhibitor/activator using purifed enzyme and Km concentrations of substrates (counterscreen for miR-21 project); purified FLuc, Km substrates, luminescence inhibition; Luciferin 4-monooxygenase (Photinus pyralis), P08659; AID 588342, 2011; hit rate 6.9% among 360,000; Potency, µM (highest dose often 57.5 µM), for inactives: at the highest dose activity change, negative = inhibition, most hits filed as inhibitors;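 note: plate controls were vehicle for no effect and reference inhibitor for full effect; nearly all actives have a fitted effect of over 55% in size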
Target sequence (P08659 whole entry, looked up): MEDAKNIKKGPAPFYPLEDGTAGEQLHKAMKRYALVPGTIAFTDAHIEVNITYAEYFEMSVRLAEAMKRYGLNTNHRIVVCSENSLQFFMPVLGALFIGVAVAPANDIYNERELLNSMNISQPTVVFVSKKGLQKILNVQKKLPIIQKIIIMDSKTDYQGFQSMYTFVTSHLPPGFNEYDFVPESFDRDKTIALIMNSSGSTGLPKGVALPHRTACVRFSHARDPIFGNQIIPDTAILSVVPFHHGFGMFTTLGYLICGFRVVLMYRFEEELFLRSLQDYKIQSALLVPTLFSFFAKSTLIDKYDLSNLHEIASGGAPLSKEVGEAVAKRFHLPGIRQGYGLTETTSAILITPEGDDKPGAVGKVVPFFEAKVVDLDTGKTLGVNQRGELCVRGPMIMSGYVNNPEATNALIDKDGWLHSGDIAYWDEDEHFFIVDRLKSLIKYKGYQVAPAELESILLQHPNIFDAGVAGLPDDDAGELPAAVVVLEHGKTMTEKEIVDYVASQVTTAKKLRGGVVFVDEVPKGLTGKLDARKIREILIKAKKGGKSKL
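Biochemical qHTS of compounds, final roughly 60 µM downward over six points, against 10 nM purified firefly luciferase using Km concentrations of substrates (10 uM D-luciferin, 10 uM ATP) in Tris acetate pH 7.5 buffer; luminescence output.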
ELG1 genotoxic – qHTS screen for small molecules that induce genotoxicity in human embryonic kidney (HEK293T) cells expressing luciferase-tagged ELG1; hit rate 1.3% among 330,000; Potency, µM (titrated, usually from 46 µM), without a hit: at the top dose activity change, positive = activation, actives largely listed as activators; HEK293T ELG1-luciferase reporter, luminescence, 16 h; note: % of control where 0% means no effect; nearly all actives have a fitted effect of over 60% in size
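ELG1-luciferase HEK293T cells, 2,000/well; compound pinned in; 16 hr, 37 °C, 5% CO2; ONE-Glo, 30 min RT; luminescence on CCD imager.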
KinaseGlo FLuc – Counterscreen for Luciferase (Kinase-Glo TM) Inhibition; Luciferin 4-monooxygenase (Photuris pensylvanica), Q27757; Kinase-Glo luciferase, ATP luminescence, 8 min; Potency, µM (doses to about 38.3 µM), without a hit: at the highest dose activity change, negative = inhibition, most hits filed as inhibitors; hit rate 0.28% among 200,000; note: % is set by controls: 0 for no effect and ±100 for the full control effect; nearly all actives have a fitted effect of over 60% in size
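Recombinant Kinase-Glo luciferase, 10 uM ATP (linear range), luciferin; imidazole pH 7.2 / KCl / MgCl2 / Tween / BSA buffer; 8 min RT; luminescence.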
* marks the source's active call; other numbers are inactive results; ? = inconclusive; nt = not tested or not shown; [ ] = remark or other dose. Calls come from the whole dose curve; as a rule, active = well fitted curve in the direction sought with a large enough effect; inconclusive = small, poorly fitted or top-dose-only effect, or another doubt; inactive = no such curve, though single readings can be large; an effect the other way counts as inactive or inconclusive. Potency is the fitted concentration of half-maximal effect.

SMILES	Rab9 prom act	SMN2 splice up	NPC1 prom act	FLuc modulator	ELG1 genotoxic	KinaseGlo FLuc
O=C(Cc1c(O)c2ccccc2oc1=O)c1ccc(F)cc1	?	nt	?	3.01µM*	11.3%	nt
Cc1cnn(-c2cc(Oc3ccccc3)ncn2)c1	?	nt	?	16.9µM*	1.46µM*	nt
CC(C)CN(CC(C)C)c1ccc(C=C2C(=O)NC(=S)NC2=O)cc1[N+](=O)[O-]	3.8%	-9.5%	10.3%	-11.5%	-3.0%	-4.2%
Cl/C=C\Cl	nt	-2.7%	nt	nt	nt	nt
COc1ccc(C2CC(c3c(O)n(CCc4ccccc4)c(=O)[nH]c3=O)=NN2)cc1OC (stereo unspecified)	-6.9%	nt	-1.4%	19µM*	-6.9%	nt
c1ccc2sc(NC3=NCCN3)nc2c1	?	?	?	?	-3.6%	-1.1%
CN(C)c1ccc(CCN2CCOCC2)cc1	0.7%	nt	2.6%	16.9µM*	?	nt
CCOC(=O)c1cc2c(cn1)[nH]c1ccccc12	19.3%	?	?	15.1µM*	16.9%	0.1%
O=C1NC(=O)C(=Cc2ccc(Sc3ccccc3)o2)C(=O)N1	0.2%	nt	0.7%	23.9µM*	?	nt
N#CC(O)c1ccccc1 (stereo unspecified)	nt	3.8%	nt	nt	nt	nt
CCCCC(CC)COC(=O)c1ccc(C(=O)OCC(CC)CCCC)c(C(=O)OCC(CC)CCCC)c1 (stereo unspecified)	nt	-11.0%	nt	nt	nt	nt
CN1/C(=C\C=Nc2ccccc2)C(C)(C)c2ccccc21	1.8%	nt	0.6%	-1.8%	-0.4%	nt
C=C1CC[C@H](O)C/C1=C/C=C1\CCC[C@]2(C)[C@H]1CC[C@H]2[C@@H](C)CCCC(C)C	nt	-5.1%[20.6 µM]	nt	nt	nt	1.1%[17.1 µM]
O=C(O)[C@@H](O)[C@@H](O)C1[O][Sb][O][C@@H]1CO (stereo partly specified)	nt	-10.3%[9.22 µM]	nt	nt	nt	-0.6%[7.66 µM]
CCC(C)/C=C(C)/C=C/C1=CC2=C(Cl)C(=O)C(C)(OC(C)=O)C(=O)C2=CO1 (stereo unspecified)	14.8%	nt	-1.2%	21.3µM*	3.5%	nt
ClCCCCl	nt	12.6%	nt	nt	nt	nt
COC(=O)[C@@H]1c2cc3c(c(O)c2[C@@H](O)C[C@]1(C)O)C(=O)c1c(O)cc2c(c1C3=O)O[C@H]1O[C@@]2(C)[C@@H](O)[C@H](N(C)C)[C@H]1O	nt	-0.1%[9.22 µM]	nt	nt	nt	-8.0%[7.66 µM]
COc1ccc2nc(NC3=NCCN3)sc2c1	2.51µM*	10µM*	2.82µM*	5.36µM*	18.4µM*	-12.6%
C=CCN1C(=O)/C(=C/c2ccc(Br)s2)C(=O)NC1=S	-5.3%	nt	-7.7%	?	?	nt
O=c1oc2ccccc2n1CCCOc1ccccc1	?	11.2µM*	29.3%	19µM*	18.4µM*	4.9%
CC[C@H]1CN2CCc3cc(OC)c(OC)cc3[C@H]2C[C@@H]1C[C@H]1NCCc2c1[nH]c1ccc(O)cc21	nt	-89.3%[9.22 µM]	nt	nt	nt	-2.6%[7.66 µM]
O=C1NC(=O)C(=Cc2ccc(-c3ccc(F)cc3O)o2)C(=O)N1	-1.9%	nt	-1.9%	13.5µM*	1.2%	nt
C=CC(C)(C)c1c2c(c(O)c3c(=O)c4ccc(O)c(O)c4oc13)C=CC(C)(C)O2	nt	-92.4%	nt	nt	nt	1.0%
Cc1ccc(/C=C2\C(=O)NC(=O)N(CCc3ccc(F)cc3)C2=O)o1	1.2%	10.0%	0.4%	-9.5%	?	0.5%
CN1C(=O)/C(=C\c2ccc(N3CCCCC3)o2)C(=O)NC1=S	1.58µM*	7.08µM*	2.51µM*	8.49µM*	5.8µM*	-15.4%
SMILES	Rab9 prom act	SMN2 splice up	NPC1 prom act	FLuc modulator	ELG1 genotoxic	KinaseGlo FLuc
C=C(C)c1ccccc1 (tested in a mixture with another compound)	nt	-4.9%[9.22 µM]	nt	nt	nt	-2.1%[7.66 µM]
COc1ccc(CCn2c(O)c(C=NCc3cccnc3)c(=O)[nH]c2=O)cc1OC	0.2%	-11.2%	1.2%	1.9%	1.2%	1.6%
O=C(O)c1cccc([As]=[As]c2cccc(C(=O)O)c2)c1 (stereo unspecified)	nt	-10.7%[9.22 µM]	nt	nt	nt	-1.3%[7.66 µM]
[Cl-].[Cl-].[Hg+2]	nt	-29.4%	nt	nt	nt	nt
CN1C(=O)/C(=C/c2ccc(Cl)s2)C(=O)NC1=S	6.3%	nt	0.2%	?	16.6%	nt
O=C(N1CCOCC1)C1(c2ccccc2)CCNCC1	nt	-13.3%[9.22 µM]	nt	nt	nt	-0.6%[7.66 µM]
CCN1C(=O)/C(=C\c2ccc([N+](=O)[O-])s2)C(=O)NC1=S	1.7%	-23.6%	-19.4%	8.49µM*	-12.9%	-12.0%
O=C(CCn1c(=O)oc2ccccc21)N1CCC2(CC1)OCCO2	2.9%	4.9%	9.0%	-9.1%	-1.3%	-2.6%
CCN(CC)c1ccc(C=C2C(=O)NC(=S)NC2=O)cc1	-8.9%	nt	-5.1%	19µM*	?	nt
CN(C)c1ccc(/C=C/C=C2/C(=O)NC(=O)N(c3ccccc3)C2=O)cc1	-3.0%	nt	0.8%	4.26µM*	-5.0%	14.1µM*
COc1ccc(OC)c(N2C(=O)NC(=O)/C(=C/c3ccc([N+](=O)[O-])s3)C2=O)c1	-9.0%	?	-3.6%	16.9µM*	-9.1%	?
Cc1ccc(-n2sc3ccccc3c2=O)cc1	?	?	?	4.78µM*	?	-12.6%
Cc1ccc(/C=C/C(=O)C2C(=O)c3ccccc3C2=O)cc1	?	10µM*	?	0.19µM*	?	-12.3%
CN1C(=O)/C(=C/c2ccc(N3CCCCCC3)o2)C(=O)NC1=S	1.41µM*	11.2µM*	2.24µM*	4.78µM*	20.6µM*	-15.7%
c1ccc(CCN2CCCCCC2)nc1	nt	-9.5%[9.22 µM]	nt	nt	nt	-1.4%[7.66 µM]
[CH3][Hg][Cl]	nt	-6.2%	nt	nt	nt	nt
CN(C(=O)Cc1ccc(Cl)c(Cl)c1)C(CN1CCCC1)c1cccc(N=C=S)c1 (stereo unspecified)	nt	-92.3%	nt	nt	nt	nt
N=C(N)SCc1ccc(Cl)c2ccccc12 (tested in a mixture with another compound)	nt	1.4%[9.22 µM]	nt	nt	nt	-2.1%[7.66 µM]
CCn1nc(-c2ccccc2)nc2c(=O)n(C)c(=O)nc1-2	-31.4%	7.08µM*	-2.0%	?	5.5%	-3.7%
CCOC(=O)C1OC1(C)c1ccccc1 (stereo unspecified)	nt	1.0%	nt	nt	nt	nt
CN1/C(=C\C=C\C2=[N+](C)c3ccc4ccccc4c3C2(C)C)C(C)(C)c2ccccc21	-53.0%	-70.6%	-44.5%	13.5µM*	-2.9%	?
O=[N+]([O-])C(Br)Br	nt	17.8%	nt	nt	nt	nt
Cc1ccsc1/C=C1\C(=O)NC(=S)N(C)C1=O	-5.1%	nt	-0.5%	15.1µM*	?	nt
COc1ccc(-n2c(=S)[nH]c3c(sc(=S)n3-c3ccccc3)c2=O)c(OC)c1	-3.1%	nt	-7.0%	10.7µM*	-0.1%	nt
